Rows were chosen to be rich in hits. Some 7.3% of all compounds tested hit in one or more screens of this group.
RORg inh: inhibitors of mouse ROR gamma transcriptional activity. Drosophila S2 Gal4-RORgamma UAS-luciferase reporter, 20 h. Potency, µM (top dose mostly 53.6 µM), inactives show at the highest dose activity change, negative = inhibition, hits mostly inhibitors. 310,000 tested, 5.4% active; also: nearly all actives have a fitted effect of over 60% in size
Target sequence (P51450 whole entry, looked up, the tested form may be a part): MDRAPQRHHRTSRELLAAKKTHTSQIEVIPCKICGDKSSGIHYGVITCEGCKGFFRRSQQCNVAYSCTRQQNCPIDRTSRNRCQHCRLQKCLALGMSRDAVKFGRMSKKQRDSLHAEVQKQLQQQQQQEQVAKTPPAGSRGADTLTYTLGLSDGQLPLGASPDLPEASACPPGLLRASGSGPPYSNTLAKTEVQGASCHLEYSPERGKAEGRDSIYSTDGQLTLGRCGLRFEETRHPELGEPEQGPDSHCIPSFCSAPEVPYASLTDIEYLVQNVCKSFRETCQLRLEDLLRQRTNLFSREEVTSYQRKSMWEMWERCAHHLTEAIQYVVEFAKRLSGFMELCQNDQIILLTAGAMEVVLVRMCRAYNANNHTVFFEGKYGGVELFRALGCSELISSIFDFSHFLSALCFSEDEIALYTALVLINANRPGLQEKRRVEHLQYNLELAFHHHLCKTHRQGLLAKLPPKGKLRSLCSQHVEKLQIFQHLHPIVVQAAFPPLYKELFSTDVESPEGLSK
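ROR gamma transcriptional activity was tracked as Gal4-UAS luciferase output in stably transfected Drosophila Schneider cells, with compound added 1 hr before 700 uM copper sulfate induction and a 20 hr ambient-temperature incubation.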
Tau fluor counter: counter-screen for tau fibril formation inhibitors | tau K18 P301L Alexa594 fluorescence, heparin fibrillization | Potency, µM (doses to about 57.7 µM), without a hit: at the highest dose activity change, negative = decrease | 280,000 tested, 0.93% active | AID 1463; also: nearly all actives have a fitted effect of over 55% in size
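Human K18 P301L tau (15 uM unlabeled plus 0.24 uM Alexa 594-labeled, final) in 100 mM sodium acetate pH 7 was mixed with compound and 20 uM heparin and incubated 6 hr at 37 C.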
Tau fibril FP: blocks human tau fibril formation measured by polarization; P10636; 280,000 tested, 0.39% active; Potency, µM (highest dose often 57.7 µM), without a hit: at the highest dose activity, negative = inhibition, usual class: inhibitors; AID 1468; K18 P301L tau heparin fibrillization, Alexa594 FP, 6 h; also: nearly all actives have a fitted effect of over 55% in size
Target sequence (P10636 561-689 P618L limits assumed): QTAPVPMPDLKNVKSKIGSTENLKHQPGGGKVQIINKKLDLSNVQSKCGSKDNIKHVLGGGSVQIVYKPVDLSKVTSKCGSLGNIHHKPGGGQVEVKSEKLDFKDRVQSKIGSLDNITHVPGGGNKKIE
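K18 P301L tau (15 uM unlabeled/0.24 uM Alexa 594-labeled, final) + compound + heparin 20 uM final; 100 mM NaOAc pH 7; 6 hr 37 C; ThT 30 uM final added, 1 hr RT; FP ex 555/em 632 nm.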
Tau fibril ThT: inhibitors of human tau fibril formation, thioflavin T binding; P10636; recombinant tau K18 P301L (four-repeat tau fragment), heparin-induced fibrillization, ThT fluorescence; Potency, µM (series often up to 57.4 µM), for the others: at the top dose activity, negative = inhibition, hits mostly inhibitors; 270,000 tested, 2.1% active; also: nearly all actives have a fitted effect of over 55% in size
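Aggregation was driven by heparin (20 uM final) acting on recombinant tau […] bearing P301L in 100 mM sodium acetate pH 7; fibrils were detected with Thioflavin T.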
Gal4-VP16 FLuc: Gal4-VP16 reporter inhibition counter-screen; Drosophila S2 Gal4-VP16 UAS-luciferase, luminescence, 20 h; AID 2546; 310,000 tested, 3.5% active; Potency, µM (doses to about 53.6 µM), without a hit: top-dose activity, negative = inhibition, most hits filed as inhibitors;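 also: Gal4-VP16 expression switched on by copper sulfate through the metallothionein promoter; nearly all actives have a fitted effect of over 50% in size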
Numbers without * were called inactive; ? = inconclusive; . = no result shown; [ ] = remark or other dose. Calls follow the shape of the dose curve; as a rule, active = well fitted curve in the direction sought with a large enough effect; inconclusive = small, poorly fitted or top-dose-only effect, or another doubt; inactive = no such curve, though single readings can be large; an effect the other way counts as inactive or inconclusive. % is scaled to controls: 0 for no effect and ±100 for the full control effect; potency is read from the fitted curve at half-maximal effect.

SMILES	RORg inh	Tau fluor counter	Tau fibril FP	Tau fibril ThT	Gal4-VP16 FLuc
CCSc1nc2sc3c(c2c(=O)[nH]1)CCc1ccccc1-3	?	-18%	-15%	?	-24%
CCCOc1ccc(CSc2nc3ccccc3[nH]2)cc1	?	-27%	-15%	?	6.3µM*
Cc1cccc(NC(=S)NC(=O)/C=C/c2ccco2)n1	10µM*	-19%	0%	?	?
Cc1ccc(N(Cc2cc(=O)[nH]c3ccccc23)C(=O)CCl)c(C)c1	?	.	.	.	-12%
Cc1ccc(/C=N/Nc2cccc3cccnc23)c(O)c1	10µM*	-7%	-7%	-9%	?
Cc1ccc(/C=N/Nc2ncc(Cl)cc2Cl)s1	4.5µM*	-13%	8%	?	7.1µM*
O=C(c1ccncc1)N1CCC2(CCCN(Cc3nccs3)C2)CC1	1%	.	.	.	-17%
O=C(O)c1ccc2c(c1)C(=O)N(c1ccc(OCc3ccccc3)cc1)C2=O	-33%	.	.	.	2%
CCOc1ccc(C(=O)Nc2ccc3nc(Nc4cccc(C(F)(F)F)c4)cc(C)c3c2)cc1OCC	.	3.5µM*[quencher]	-8%	?	.
N=c1oc2cc(O)ccc2cc1C(=O)Nc1ccc(Br)cc1	1.8µM*	.	.	.	1.8µM*
Cc1c(CN(C)C)c2c(n1Cc1ccccc1)C(=O)c1ccc(Br)cc1-2	?	?	13%	16µM*	-18%
COC(=O)N1C(=O)[C@@](c2ccccc2)(C2CCCCC2)N1C(=O)OC	7.9µM*	.	.	.	-8%
CCN(CC)NC(=S)Nc1ccccc1	3.2µM*	1%	-2%	-7%	?
COc1ccc(-c2nc3cnc(N4CCN(C)CC4)nc3n(C)c2=O)cc1	-18%	.	.	.	4%
O=S(=O)(NCc1cccc(C(F)(F)F)c1)NCc1ccccc1F	6%	-5%	13%	1%	-1%
CCNC(=S)Nc1scc(-c2ccccc2)c1C(=O)OCC	1.4µM*	?	-7%	?	2.5µM*
CCOC(=O)c1cnc(-n2nc(C)cc2C)nc1NC1CCCC1	18%	-6%	3%	?	-3%
Cc1cc(C)c2c(=O)n(CC(=O)Nc3ccc(Br)c(C)c3)sc2n1	13µM*	?	?	?	?
CCOc1ccccc1N1CCN(CC(O)COC2CCCc3ccccc32)CC1 (centres undefined)	-19%	.	.	.	6%
Cc1cccc(-n2ncc3c(NNC(=O)c4ccco4)ncnc32)c1	7.1µM*	.	.	.	7.9µM*
Cc1ccc(Cl)cc1N1C(=O)CC(Sc2ncccn2)C1=O (centres undefined)	20µM*	.	.	.	?
Nc1nc(O)c(N=Nc2ccc(S(N)(=O)=O)cc2)c(=O)[nH]1	2%	.	.	.	1%
COc1ccccc1CNc1ncncc1-c1ccc2c(c1)OCO2	-22%	.	.	.	0%
COc1ccc(O)c(/C=N/NC(=S)NCCc2ccccc2)c1	3.2µM*	.	.	.	7.1µM*
CC(=O)OC[C@@H]1O[C@@H](O/N=C2/C[C@@H](O)[C@@H](O)[C@@H]3[C@@H]4C(=O)N(C[C@@H]5CCCO5)C(=O)[C@H]4CC[C@@H]23)[C@H](OC(C)=O)[C@H](OC(C)=O)[C@@H]1OC(C)=O	1%[10 µM]	-8%[11.6 µM]	-2%[11.6 µM]	-7%[11.5 µM]	-6%[10 µM]
SMILES	RORg inh	Tau fluor counter	Tau fibril FP	Tau fibril ThT	Gal4-VP16 FLuc
O=C(CSc1ncccc1-c1nc2ccccc2[nH]1)NCc1ccco1	-10%	-21%	?	?	0%
Cc1cc(C)cc(Nc2cc(C)nc3nc(-c4ccco4)nn23)c1	.	-12%	?	?	.
CC(c1n[nH]c(=S)n1-c1ccccc1)N1CCCCC1 (centres undefined)	10µM*	-3%	2%	-12%	-10%
Cc1cccc(N(C)C(=O)Cn2cnc3nc4c(cc3c2=O)CCCC4)c1	.	6%	7%	1%	.
CCN=C1NN=C(c2cc(C)n(CCc3ccccc3)c2C)CS1	0%	-18%	-12%	?	-2%
COc1ccc(C2=CC3=C(Br)C(=O)C(C)(OC(=O)CCc4ccccc4)C(=O)C3=CO2)cc1 (centres undefined)	2%	-5%	5%	-2%	5%
Cc1ccn2c(Nc3ccc4c(c3)OCO4)c(-c3ccc(O)cc3)nc2c1	-11%	18µM*[quencher]	3%	?	-5%
COc1ccc(N=C2C(=Nc3ccc(OC)cc3)N(c3ccc(N(C)C)cc3)C(=S)N2c2ccc(OC)cc2)cc1	1%	?	9%	?	10%
O=C(N/N=C/c1ccoc1)c1ccccc1Br	0%	.	.	.	-12%
COc1ccc(C(=O)Nc2ccccc2C(=O)N/N=C/c2ccco2)cc1	2µM*	-10%	-1%	2%	10µM*
COC(=O)/C(C#N)=C/c1ccc(N2CCOCC2)c([N+](=O)[O-])c1	-17%	-2%	3%	-14%	1%
Cc1cc(O)c(C=O)c2c1C(=O)Oc1c(CO)c(O)c3c(c1O2)C(O)OC3=O (centres undefined)	-13%	?	16µM*	?	-1%
CCOC(=O)c1c(NC(=S)NC(C)=O)sc(C)c1C	7.9µM*	-6%	-5%	-14%	11µM*
O=C(NCCc1ccccn1)c1nc(Cn2ccc([N+](=O)[O-])n2)no1	-4%	.	.	.	-1%
c1coc(-c2nc3c4c5c(sc4ncn3n2)CCCC5)c1	-19%	4%	4%	-1%	-3%
Cn1c(Cc2ccc(Cl)cc2)nnc1SCC(=O)NC1CC1	-15%	.	.	.	4%
COc1ccc(Nc2nc(N3CCCC3)c3ccccc3n2)cc1	?	?	7%	-16%	?
COc1ccc(/C=N/N=C2/NC(=O)C(CC(=O)O)S2)cc1OS(=O)(=O)c1ccccc1 (centres undefined)	0%	-4%	0%	-16%	1%
Nc1sc(-c2ccccc2)cc1C(=O)N/N=C/c1ccc(Cl)cc1	-22%	14µM*[quencher]	-4%	4µM*	-2%
CC(C)Cc1nc(N2CCN(C(=O)C(C)C)CC2)c(C#N)c2c1CCC2	1.4µM*	1%	12%	-20%	-5%
CSc1ccc(-c2nnc(NC(=O)c3ccc4c(c3)OCCO4)o2)cc1	.	-11%	-14%	-12%	.
Fc1ccc2c(c1)C(c1ccncc1)=NNC(c1ccccc1)=N2	10µM*	-6%	-4%	-11%	?
CCOC(=O)c1ccc(Oc2cn[nH]c2-c2ccc(O)cc2O)cc1	4%	13µM*[quencher]	?	?	-24%

High-throughput results deposited in PubChem by National Center for Advancing Translational Sciences (NCATS).
